Data from PubChem BioAssay (Tox21).
Records with an inconclusive call do not appear. The source made the active and inactive calls. Unless noted, calls come from the whole dose curve; as a rule, active = well fitted curve in the direction sought with a large enough effect in the repeat runs; inconclusive = weak or mixed curves; inactive = no such curve, though single readings can be large; an effect the other way counts as inactive or inconclusive.

Legend:
[1] = qHTS assay to identify small molecule agonists of the vitamin D receptor (VDR) signaling pathway - cell viability counter screen (AID 743224); note: series mostly up to about 63 µM; % is set by controls: 0 for no effect and ±100 for the full control effect; nearly all actives have a fitted effect of over 50% in size
Method in brief: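 CellTiter-Glo viability readout on VDR-bla cells, measured after 16 h of compound treatment at 37C in the same wells.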

[2] = qHTS assay to identify small molecule antagonists of the vitamin D receptor (VDR) signaling pathway - cell viability counter screen (AID 743225); note: % is set by controls: 0 for no effect and ±100 for the full control effect; nearly all actives have a fitted effect of over 50% in size
Method in brief: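 Cytotoxicity toward the VDR-bla HEK 293T line was scored by ATP-based CellTiter-Glo luminescence, read in the wells already used for the beta-lactamase readout after 16 h compound treatment under 3 nM 1-alpha,25-dihydroxyvitamin D3 stimulation.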

[3] = qHTS assay to identify small molecule agonists of the NFkB signaling pathway (AID 1159509; active = well fitted curve in the direction sought with a large enough effect in the signal ratio in the repeat runs, not every such curve was filed as active; the % refers to the signal ratio; note: series mostly up to about 61 µM; % is set by controls: 0 for no effect and ±100 for the full control effect)
Method in brief: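 Pathway activation was measured in ME-180 cells stably expressing beta-lactamase under NF-kB response element control. Substrate cleavage was read as the 460/530 nm emission shift after 5 hr compound incubation.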

[4] = qHTS assay to identify small molecule agonists of the NFkB signaling pathway - cell viability counter screen (AID 1159515; calls by dose curve; note: series mostly up to about 61 µM; % is set by controls: 0 for no effect and ±100 for the full control effect; nearly all actives have a fitted effect of over 55% in size)
Method in brief: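 Tox21 library compounds were tested for cytotoxicity against NFkB-bla ME-180 cells during a 5 hr exposure at 37 C. CellTiter-Glo luminescence served as the viability read-out.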

[5] = qHTS assay to identify small molecule agonists of the endoplasmic reticulum stress response signaling pathway (AID 1159516; active = well fitted activation curve with a large enough effect in the signal ratio in the repeat runs, not every such curve was filed as active; the % refers to the signal ratio; note: % is set by controls: 0 for no effect and ±100 for the full control effect)
Method in brief: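 Fluorescence at 460 and 530 nm (405 nm excitation) reports beta-lactamase from an ER stress response element in HeLa cells treated 5 hr at 37 C.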

[6] = qHTS assay to identify small molecule agonists of the endoplasmic reticulum stress response signaling pathway - cell viability counter screen (AID 1159517; calls by dose curve; note: series mostly up to about 61 µM; % is set by controls: 0 for no effect and ±100 for the full control effect; nearly all actives have a fitted effect of over 50% in size)
Method in brief: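 In parallel with the ESRE reporter read, cytotoxicity was scored by CellTiter-Glo luminescence (30 min, room temperature) on HeLa ESRE-bla cells dosed for 5 hr.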

[7] = qHTS assay to identify small molecule antagonists of the retinoid-related orphan receptor gamma (ROR-gamma) signaling pathway - cell viability counter screen (AID 1159520); note: % is set by controls: 0 for no effect and ±100 for the full control effect; nearly all actives have a fitted effect of over 50% in size
Method in brief: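 Tet-on ROR gamma CHO cells were given compounds for 2 hr, then doxycycline hyclate at 1 uM final, and incubated 16 hr at 37 C. Viability was measured as ATP content by CellTiter-Glo luminescence.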

[8] = biological target: Nuclear receptor ROR-gamma (Homo sapiens) (UniProt P51449); experiment: qHTS assay to identify small molecule antagonists of the retinoid-related orphan receptor gamma (ROR-gamma) signaling pathway (AID 1159521)
Method in brief: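 Readout: ONE-Glo luciferase luminescence, 30 min at room temperature. System: Tet-on RORγ CHO, RORE-LUC. Sequence: compound 2 h, doxycycline 1 uM final, 16 h at 37 C.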

[9] = qHTS assay to identify small molecule agonists of the AP-1 signaling pathway - cell viability counter screen (AID 1159525; calls by dose curve; note: nearly all actives have a fitted effect of over 55% in size)
Method in brief: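 Same-well cytotoxicity counter screen of the Tox21 10K library in ME-180 cells. The readout is ATP-dependent luminescence after 5 h compound treatment. Data are normalised to DMSO and tetra n-octyl ammonium bromide controls.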

[10] = qHTS assay to identify small molecule agonists of the AP-1 signaling pathway (AID 1159526; calls by dose curve; note: % is set by controls: 0 for no effect and ±100 for the full control effect)
[11] = biological target: Retinoic acid receptor RXR-alpha (Homo sapiens) (UniProt P19793); experiment: qHTS assay to identify small molecule agonists of the RXR signaling pathway (AID 1159527; calls by dose curve; note: % is set by controls: 0 for no effect and ±100 for the full control effect; nearly all actives have a fitted effect of over 35% in size)
Chain of Retinoic acid receptor RXR-alpha (Homo sapiens) (P19793 whole entry, looked up): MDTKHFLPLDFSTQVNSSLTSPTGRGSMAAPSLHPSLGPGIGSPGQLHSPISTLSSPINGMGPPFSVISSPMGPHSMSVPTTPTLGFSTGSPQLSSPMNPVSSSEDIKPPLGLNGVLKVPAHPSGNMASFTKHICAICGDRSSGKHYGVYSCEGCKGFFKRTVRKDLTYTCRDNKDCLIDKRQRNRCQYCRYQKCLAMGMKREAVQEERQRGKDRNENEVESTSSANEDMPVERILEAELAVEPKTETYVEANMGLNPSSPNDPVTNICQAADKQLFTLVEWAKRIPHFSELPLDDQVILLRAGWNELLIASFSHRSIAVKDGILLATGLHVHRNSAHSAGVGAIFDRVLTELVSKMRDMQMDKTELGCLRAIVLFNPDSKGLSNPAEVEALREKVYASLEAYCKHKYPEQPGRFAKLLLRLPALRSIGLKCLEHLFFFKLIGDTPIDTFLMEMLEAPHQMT
Method in brief: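 Reporter activation is measured as beta-lactamase activity via FRET substrate cleavage (emission 460/530 nm) in HEK 293T cells expressing an RXR-alpha-driven bla construct, following 16 hr compound exposure at 37 C.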

[12] = qHTS assay to identify small molecule agonists of the RXR signaling pathway - cell viability counter screen (AID 1159529)
Method in brief: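 Tox21 10K compounds were tested for cytotoxicity against GeneBLAzer RXR-alpha HEK 293T cells grown in 2% charcoal-stripped FBS. Exposure lasted 16 hr at 37 C, 5% CO2; viability read by CellTiter-Glo luminescence.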

[13] = qHTS assay to identify small molecule antagonists of the retinoid acid receptor (RAR) signaling pathway - cell viability counter screen (AID 1159551); note: % is set by controls: 0 for no effect and ±100 for the full control effect; nearly all actives have a fitted effect of over 35% in size
Method in brief: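 In this counter screen, the RARE-luciferase line C3RL4 was exposed for 6 h at 37 C and 5% CO2 to compounds with retinol at 1 uM final. Cellular ATP, read by luminescence, served as the viability measure.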

CCCCCCCCCCC1CO1 (configuration not stated)
inactive: outcome [1] | outcome [2] | outcome [3] | outcome [4] | outcome [5] | outcome [6] | Potency [7] | Potency [8] | outcome [9] | Potency [10] | Potency [11] | Potency [12] | outcome [13]

FC(F)(F)C(F)(F)C(F)(F)C(F)(F)C(F)(F)C(F)(F)C(F)(F)C(F)(F)C(F)(F)C(F)(F)F
inactive: activity change, negative = cytotoxicity [1] 9.06% [at 5.95 µM] | activation [3] -0.0985% [at 6.95 µM] | activity, negative = cytotoxic [4] 0.724% [at 6.95 µM] | activation [5] -9% [at 6.95 µM] | activity change, negative = cytotoxicity [6] -26.7% [at 6.95 µM] | activity, negative = cytotoxicity [7] 0.201% [at 8.39 µM] | activity change, negative = inhibition [8] 29.3% [at 8.39 µM] | viability change, negative = cytotoxic [9] -11.9% [at 6.97 µM] | activation [10] 7.26% [at 6.97 µM] | activation [11] 2.2% [at 6.98 µM] | activity change, negative = cytotoxicity [12] 1.03% [at 6.97 µM]

O=C(O)/C=C/c1ccc(/C=C/C(=O)O)cc1
inactive: outcome [1] | outcome [2] | outcome [3] | outcome [4] | outcome [5] | outcome [6] | Potency [7] | Potency [8] | outcome [9] | Potency [10] | Potency [11] | Potency [12] | outcome [13]

CC1=CC(C)C(C=O)C(C)C1 (configuration not stated)
inactive: outcome [1] | outcome [2] | outcome [3] | outcome [4] | outcome [5] | outcome [6] | Potency [7] | Potency [8] | outcome [9] | Potency [10] | Potency [11] | Potency [12] | outcome [13]

Fc1ccccc1-c1ccccc1
inactive: outcome [1] | outcome [2] | outcome [3] | outcome [4] | outcome [5] | outcome [6] | Potency [7] | Potency [8] | outcome [9] | Potency [10] | Potency [11] | Potency [12] | outcome [13]

C=C(C)C(=O)OCCCCCCCCCCCCCCCCCC
inactive: outcome [1] | outcome [3] | outcome [4] | outcome [5] | outcome [6] | activity, negative = cytotoxicity [7] -0.822% [at 19 µM] | activity change, negative = inhibition [8] 0.457% [at 19 µM] | viability change, negative = cytotoxic [9] 1.55% [at 15.8 µM] | activation [10] 0.371% [at 15.8 µM] | activation [11] 6.68% [at 15.8 µM] | activity change, negative = cytotoxicity [12] 15.1% [at 15.8 µM]

C=C(C)[C@@H]1CCC2=CC(=O)C[C@@H](C)[C@]2(C)C1
inactive: outcome [1] | outcome [3] | outcome [4] | outcome [5] | outcome [6] | Potency [7] | Potency [8] | outcome [9] | Potency [10] | Potency [11] | Potency [12] | outcome [13]

Cc1cc(C)c(NC(=O)CN(CC(=O)O)CC(=O)O)c(C)c1Br
inactive: outcome [1] | outcome [2] | outcome [3] | outcome [4] | outcome [5] | outcome [6] | Potency [7] | Potency [8] | outcome [9] | Potency [10] | Potency [11] | Potency [12] | outcome [13]

CC(=O)CCc1ccc(O)cc1
inactive: outcome [1] | outcome [2] | outcome [3] | outcome [4] | outcome [5] | outcome [6] | Potency [7] | Potency [8] | outcome [9] | Potency [10] | Potency [11] | Potency [12] | outcome [13]

NS(=O)(=O)c1cc2c(cc1Cl)NC(CSCc1ccccc1)=NS2(=O)=O
inactive: outcome [1] | outcome [3] | outcome [4] | outcome [5] | outcome [6] | Potency [7] | Potency [8] | outcome [9] | Potency [10] | Potency [11] | Potency [12] | outcome [13]

COC(=O)CCCC(=O)O
inactive: outcome [1] | outcome [2] | outcome [3] | outcome [4] | outcome [5] | outcome [6] | Potency [7] | Potency [8] | outcome [9] | Potency [10] | Potency [11] | Potency [12] | outcome [13]

CCn1c(=O)c2c(nc(/C=C/c3ccc(OC)c(OC)c3)n2C)n(CC)c1=O
inactive: outcome [1] | outcome [2] | outcome [3] | outcome [4] | outcome [5] | outcome [6] | Potency [7] | Potency [8] | outcome [9] | Potency [10] | Potency [11] | Potency [12] | outcome [13]

CC(C)CCCC(C)CCCC(C)CCCCC(C)CCCC(C)CCCC(C)C (configuration not stated)
inactive: outcome [2] | outcome [3] | outcome [4] | outcome [5] | outcome [6] | Potency [7] | Potency [8] | outcome [9] | Potency [10] | Potency [11] | Potency [12] | outcome [13]

O=C(O)c1ccccc1S
inactive: outcome [1] | outcome [2] | outcome [3] | outcome [4] | outcome [5] | outcome [6] | Potency [7] | Potency [8] | outcome [9] | Potency [10] | Potency [11] | Potency [12] | outcome [13]

CCn1cc(C(=O)O)c(=O)c2cc(F)c(N3CCN(C)CC3)cc21
inactive: outcome [3] | outcome [4] | outcome [5] | outcome [6] | activity, negative = cytotoxicity [7] 0.209% [at 19 µM] | activity change, negative = inhibition [8] -0.847% [at 19 µM] | viability change, negative = cytotoxic [9] 2.53% [at 15.8 µM] | activation [10] 0.51% [at 15.8 µM] | activation [11] 8.93% [at 15.8 µM] | activity change, negative = cytotoxicity [12] 6.61% [at 15.8 µM] | activity change, negative = cytotoxicity [13] 1.65% [at 19 µM]

CO[Si](OC)(OC)OC
inactive: outcome [1] | outcome [3] | outcome [4] | outcome [5] | outcome [6] | Potency [7] | Potency [8] | outcome [9] | Potency [10] | Potency [11] | Potency [12] | outcome [13]

NS(=O)(=O)c1cc2c(cc1C(F)(F)F)NC(Cc1ccccc1)NS2(=O)=O (configuration not stated)
inactive: outcome [1] | outcome [2] | outcome [3] | outcome [4] | outcome [5] | outcome [6] | Potency [7] | Potency [8] | outcome [9] | Potency [10] | Potency [11] | Potency [12] | outcome [13]

Nc1cc(N)cc(C(=O)O)c1
inactive: outcome [1] | outcome [2] | outcome [3] | outcome [4] | outcome [5] | outcome [6] | Potency [7] | Potency [8] | outcome [9] | Potency [10] | Potency [11] | Potency [12] | outcome [13]

CCN(CC)S(=O)(=O)c1ccc(C(=O)O)cc1
inactive: outcome [1] | outcome [2] | outcome [3] | outcome [4] | outcome [5] | outcome [6] | Potency [7] | Potency [8] | outcome [9] | Potency [10] | Potency [11] | Potency [12] | outcome [13]
